Data reported in the OligoGym collection.

The sequences below were run against PION (assay: pooled miR-30 sensor sort-seq; sequence = guide strand). Conditions: shRNA.
Further: reference of the scale not given here.

| Sequence | sensor-assay potency score (higher = more potent) |
| --- | --- |
| TTTTCTTCTTTTCTACACCCTG | -0.629 |
| TTTTCTAAAACATCTGCGCCGC | -0.387 |
| TAACATACACACAAACTTCCTG | 0.883 |
| TTCTTTAGTAGACTGAACTAAA | -0.809 |
| TTAGTAGACTGAACTAAACTTG | -0.14 |
| AACATACACACAAACTTCCTGT | 0.437 |
| TTGAACATTAAGTAGGTGGAAG | -0.626 |
| TAGTAGACTGAACTAAACTTGC | -0.883 |
| TATAGTTCTGAAGCAGTCGCGT | -0.318 |

These sequences were tested against PIP5K1B in the same assay as above. Conditions: shRNA.

| Sequence | sensor-assay potency score (higher = more potent) |
| --- | --- |
| TTGCAGGAAATCTAAGTCCTTA | -0.188 |
| TTGGTCTATGAACAGAAACAGT | -1.55 |
| TTGACATCTTGAAAACTCTTAA | -0.776 |
| TTGCATACAATACAGTCCGTAA | -1.09 |
| TTCGCTTATACGTTGAGCCTTT | 0.43 |
| TTGAGGACACAATCTCCTGTGA | -0.569 |
| TTAAATTCATGTAATAGCCTGG | 0.247 |
| TTGAACTGGAAGGTAACCCTTT | 0.268 |
| TTTGAATAGAGTGTAGGCCTGT | 0.71 |
| TCTAACTTCTTCATTAACCTAT | 0.135 |
| TAATCCATGATCTTGAAGCTTT | -0.406 |
